Legend:
ETS1 [1] = biological target: T1, ETS1 (UniProt P14921); assay: ETS1 binding intensity (PBM fluorescence), ETS1 alone (arbitrary fluorescence units); higher = stronger binding; conditions: ETS1 concentration 1 nM; RUNX1 concentration 0 nM
T1 sequence: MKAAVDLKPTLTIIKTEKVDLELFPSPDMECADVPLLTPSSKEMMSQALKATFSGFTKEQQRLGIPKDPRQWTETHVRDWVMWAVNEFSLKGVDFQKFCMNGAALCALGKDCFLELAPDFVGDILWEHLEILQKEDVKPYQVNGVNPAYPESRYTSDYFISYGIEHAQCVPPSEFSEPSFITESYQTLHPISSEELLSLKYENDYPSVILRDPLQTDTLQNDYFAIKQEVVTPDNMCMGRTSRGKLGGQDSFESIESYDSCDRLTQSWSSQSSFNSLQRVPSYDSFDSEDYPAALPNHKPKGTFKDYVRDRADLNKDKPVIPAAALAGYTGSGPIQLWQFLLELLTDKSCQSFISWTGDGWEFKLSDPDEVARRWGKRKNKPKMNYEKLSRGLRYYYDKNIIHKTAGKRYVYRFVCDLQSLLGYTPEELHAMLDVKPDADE

RUNX1 [2] = biological target: RUNX1 (UniProt Q01196); assay: RUNX1 binding intensity (PBM fluorescence), RUNX1 alone (arbitrary fluorescence units); higher = stronger binding; conditions: RUNX1 concentration 2 nM; ETS1 concentration 0 nM
RUNX1, sequence (Q01196 whole entry): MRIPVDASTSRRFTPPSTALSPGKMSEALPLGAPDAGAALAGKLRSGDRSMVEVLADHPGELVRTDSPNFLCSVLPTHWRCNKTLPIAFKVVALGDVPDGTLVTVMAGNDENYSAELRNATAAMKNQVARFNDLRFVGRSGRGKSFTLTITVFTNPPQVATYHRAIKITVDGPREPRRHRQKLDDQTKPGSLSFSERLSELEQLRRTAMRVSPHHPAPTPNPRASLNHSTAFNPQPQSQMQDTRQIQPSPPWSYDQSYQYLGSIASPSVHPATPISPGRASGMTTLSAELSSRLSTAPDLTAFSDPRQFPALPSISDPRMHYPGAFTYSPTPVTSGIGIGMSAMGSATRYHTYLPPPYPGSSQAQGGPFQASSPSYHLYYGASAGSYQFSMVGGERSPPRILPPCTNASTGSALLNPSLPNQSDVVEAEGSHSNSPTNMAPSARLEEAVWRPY
Experimental: (§1)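 Cooperative gcPBM on 36-bp genomic probes with neighbouring ETS1 and RUNX1 sites. Recombinant human RUNX1 (2 nM) was incubated alone or with ETS1 (25 nM) and detected with anti-RUNX1 antibody plus Alexa488 secondary. Values are medians over 4 replicate spots; the RUNX1+ETS1 data were normalised to the RUNX1-only data. The probes sit in constant array flanks that are not printed.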

ETS1 [3] = biological target: T1, ETS1; assay: ETS1 binding intensity (PBM fluorescence) in presence of RUNX1, normalised to ETS1-only experiment (arbitrary fluorescence units); higher = stronger binding; conditions: ETS1 concentration 1 nM; RUNX1 concentration 25 nM
RUNX1 [4] = biological target: RUNX1 (UniProt Q01196); assay: RUNX1 binding intensity (PBM fluorescence) in presence of ETS1, normalised to RUNX1-only experiment (arbitrary fluorescence units); higher = stronger binding; conditions: RUNX1 concentration 2 nM; ETS1 concentration 25 nM
Experimental: as §1
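Wherever RUNX1 binding intensity (PBM fluorescence) in presence of ETS1, normalised to RUNX1-only experiment is given: Full-length recombinant human ETS1 or RUNX1 bound to double-stranded 36-bp genomic probes on microarrays, detected by protein-specific primary antibody and Alexa488 secondary, spot fluorescence as median of four replicate spots.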
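Wherever RUNX1 binding intensity (PBM fluorescence), RUNX1 alone is given: Full-length recombinant human RUNX1 bound to double-stranded 36-bp genomic probes on a high-density microarray, scored as Alexa488 fluorescence per spot via anti-RUNX1 antibody, median of four replicate spots.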

Sequence | ETS1 binding intensity (ETS1 [1]) | RUNX1 binding intensity (RUNX1 [2]) | ETS1 binding intensity (ETS1 [3]) | RUNX1 binding intensity (RUNX1 [4])
TATTCTTCCTGTACTTAAGCTTGCTGGTGTGGTTTC | 397 | 868 | 492 | 1560
GGCGGGACTTCCGGCGTCTCCCCTCGGCGGTTGCTT | 2330 | 751 | 2700 | 1980
CTAAGCAGAGGCCGGAAGCGGTGGTTTTTAGCGGCT | 10200 | 677 | 20400 | 2090
AGAGCGAGGAGGACTTCCTGCGGCAGGTCGGCGTGA | 635 | 652 | 622 | 1080
GGCACCGGAAGTAGAGCTGCCCCTAGTTGCGGCAGT | 9240 | 767 | 12800 | 1380
GTGAACTTCCTCCCCCACTGCCTATTTTTACCGCAG | 624 | 1820 | 596 | 3950
CCCTGGGGCCCCACTTCCTTGCCCACAAGAAAGGAC | 395 | 1020 | 446 | 1360
CTGCTTCCGGCCCCGGGGTTCGCTACCCCACAATCC | 1210 | 981 | 1240 | 2530
AAAACAACTCCAGGATGTGGTTTTACTCAGAATGTA | 1310 | 928 | 7410 | 2710
CCCGCCGGAAGGACGCGTCTGCGTCTCTGCGGCGAG | 680 | 688 | 1010 | 955
TTGTCAGATGGCGAAGGAAACCGCGAAATTCGCCAT | 608 | 1270 | 1270 | 1050
GGGGCAGCTTCCGGCAGGAGAGCCCGCATTCACGGC | 731 | 1370 | 751 | 2360
CCCGCCACTTCCCTGCCTCTGCGGGAGCCCCCCAGC | 573 | 938 | 545 | 1430
GCCTGCACCCTAGTTCCGGTGTGGGTGGAGGGGCCG | 1040 | 4050 | 999 | 4850
AGCTTTCCTTTTCCGGTTGCGGCGCCGCGCGTTGAT | 1800 | 926 | 1820 | 2340
TGCACCCGCCACTTCCGCATCGAACCGCCGCTTCAA | 1100 | 1030 | 1140 | 3470
GCCGTAGCGGAAGAGTGTTCGTGGTCATGTGACGCC | 671 | 718 | 814 | 1160
TGCGACGGAAGCAGGAACTTGCTAACCACAAAACCC | 1350 | 1790 | 13200 | 3420
TGGCAGCGGGTGCGGAAACCACAGGCCTCCAGGCTT | 701 | 1480 | 1520 | 2470

Sequence | ETS1 binding intensity (ETS1 [1]) | RUNX1 binding intensity (RUNX1 [2]) | ETS1 binding intensity (ETS1 [3]) | RUNX1 binding intensity (RUNX1 [4])
AGCGCCACACTTCCGCTTTGCGGCAGTGTGCGCCCC | 3490 | 730 | 3280 | 1890
CCTGGGGGGCCGGAAGCCCCGCTGCGGCCCCAGCCC | 3060 | 737 | 2480 | 1130
TGTTTTCGCTCTTCCTGGCCTTGCGGGCAGCCAGGA | 390 | 1060 | 783 | 1510
ACACAGGAAGCAAAAGTTAAGCTATAAAACCCGCAA | 571 | 969 | 765 | 1240
AACTTCCTCCGCGCGGGGCCACTGCTACCACAAAGG | 373 | 1070 | 588 | 2540
GGATGACATCCGGCACCAACTTAACCACTAATCTCA | 615 | 947 | 1690 | 2410
GCCGCGAGTTCCGCCGGGTGGACCACAAATCCCGAG | 373 | 831 | 451 | 904
GTTTCCACTTCCTGCTGTGCAGCAGTACCACCAAGA | 1000 | 992 | 1030 | 2800
ATCTTCCGTAGCAGTCAGGTGTTTTGTGGTTTGCAG | 460 | 1490 | 1300 | 2670
AACCCCAAAACGGAAACACCGGAGCCACAAGCTGAG | 731 | 900 | 961 | 1300
CTCTCTGGGCGGAAGGAACGCGGTCACCCTGAGAAA | 547 | 833 | 968 | 871
GTTGGGCTTTGAGGATGTGGGTTCTAGAAGTTTACA | 928 | 890 | 2120 | 1050
GAGATACACAGCGACATCCGCCCGCAAGAGCATGGT | 823 | 733 | 1090 | 1280
ATCTTAAGTGTTTCCTGACACCACAAATCCCCAAAC | 501 | 1020 | 507 | 1020
GCCCACTTCCTGCCGTAAGAGAAAACCACTAACACA | 890 | 1970 | 2190 | 4760
AAAAGGCACCAGGAAATGACAGCACCGCAGCACGCC | 1290 | 717 | 2020 | 871
GGCAGCCGGCTTCCGGCTGTGGGTGGTGCGGGGGAC | 1370 | 676 | 1820 | 1540
AAACTACACCTCAGAGGATGTGGTTCCTTCTCTCAT | 1130 | 854 | 1730 | 946
